# Measured values from PubChem BioAssay (Tox21).
# Inconclusive results are not listed. A number with no mark means an inactive call. The source made the active and inactive calls. The call rests on the fitted dose curve; in most records, active means well fitted inhibition curve with a large enough effect in the signal ratio in the repeat runs (not every such curve was filed as active); inconclusive means weak or mixed curves, or effect the other way; inactive means no such curve, though single readings can be large or run the other way; the % refers to the signal ratio.
# Biological target: Glucocorticoid receptor (Homo sapiens) (UniProt P04150)
# Sequence (P04150 whole entry, looked up): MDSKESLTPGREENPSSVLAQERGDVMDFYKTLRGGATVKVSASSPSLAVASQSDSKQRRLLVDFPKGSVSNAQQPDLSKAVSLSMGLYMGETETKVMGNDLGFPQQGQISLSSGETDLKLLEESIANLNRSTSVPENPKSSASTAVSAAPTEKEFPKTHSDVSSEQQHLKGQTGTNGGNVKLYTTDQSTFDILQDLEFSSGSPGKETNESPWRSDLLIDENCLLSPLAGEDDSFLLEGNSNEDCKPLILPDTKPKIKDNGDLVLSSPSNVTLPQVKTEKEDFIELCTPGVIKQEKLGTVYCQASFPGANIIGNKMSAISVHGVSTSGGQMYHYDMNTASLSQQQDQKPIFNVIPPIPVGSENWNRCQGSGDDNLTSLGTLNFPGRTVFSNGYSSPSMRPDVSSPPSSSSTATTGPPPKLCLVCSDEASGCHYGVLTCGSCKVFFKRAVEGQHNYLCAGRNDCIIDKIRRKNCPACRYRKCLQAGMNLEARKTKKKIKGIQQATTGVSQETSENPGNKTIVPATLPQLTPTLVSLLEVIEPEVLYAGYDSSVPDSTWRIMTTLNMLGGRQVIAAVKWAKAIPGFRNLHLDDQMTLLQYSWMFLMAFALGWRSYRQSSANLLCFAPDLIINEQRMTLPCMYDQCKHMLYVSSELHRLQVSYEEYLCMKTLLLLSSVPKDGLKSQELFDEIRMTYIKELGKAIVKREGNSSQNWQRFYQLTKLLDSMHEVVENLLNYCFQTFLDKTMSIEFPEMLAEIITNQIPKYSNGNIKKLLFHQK
# Assay: qHTS assay to identify small molecule antagonists of the glucocorticoid receptor (GR) signaling pathway (AID 720692)
# Details: GR-bla HeLa, beta-lactamase FRET ratio, dexamethasone-stimulated, 18 h; series mostly up to 58.5 µM; activity change, negative = inhibition: at the top concentration
# How it was run: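 In a 1536-well cell format, compounds were added 4 h after seeding GR-bla HeLa cells, together with dexamethasone at 5 nM final; reporter activity was measured by FRET-substrate fluorescence following 18 h at 37 C.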
# On the % scale 0 is the no-effect control and ±100 the full control effect; potency means the concentration at half of the fitted maximal effect.
SMILES,"activity change, negative = inhibition",Potency
C=CCN1C[C@H](C)N([C@H](c2ccc(C(=O)N(CC)CC)cc2)c2cccc(OC)c2)C[C@H]1C,0.0059%,
O=CC=O,,inactive
C=C(C)C(=O)OCCCCOC(=O)C(=C)C,4.62%,
CCCCCBr,-16.3% [at 78.9 µM],
Nc1ccccc1C(=O)OCCc1ccccc1,-9.66%,
CC(C)(C)N(NC(=O)c1ccc(Cl)cc1)C(=O)c1ccccc1,-16.6%,
COP(=O)(OC)OC(Br)C(Cl)(Cl)Br (stereo unspecified),2.03%,
CN1CC[C@]23c4c5ccc(O)c4O[C@H]2[C@@H](O)C=C[C@H]3[C@H]1C5,-3.49%,
NP(N)(=O)NC(=O)c1ccc(F)cc1,4.35%,
CN(C)c1ccc(N=O)cc1,,38.9 µM (active)
CC(=O)NNc1ccccc1,,10.9 µM (active)
Clc1ccccc1,-14.1%,
CC(C)c1ccc(NC(=O)N(C)C)cc1,-0.0417%,
c1ccc2sc(SNC3CCCCC3)nc2c1,,inactive
NCCc1cc(O)c(O)cc1O,11.1%,
O=[N+]([O-])c1cc(Cl)c(Cl)cc1Cl,-21.3%,
